# Results filed as inconclusive are left out. A number with no mark means an inactive call. Active and inactive are the calls of the source. Calls follow the shape of the dose curve; as a rule, active = well fitted inhibition curve with a large enough effect; inconclusive = small, poorly fitted or top-dose-only effect; inactive = flat fitted curve, though single readings scatter.
# Assay: High Content Assay for Compounds that inhibit the Assembly of the Perinucleolar Compartment: PC3M Cytotoxicity
# Settings: PC3M cells, ATPLite luminescence viability, 24 h; series mostly up to 46.1 µM; activity change, negative = cytotoxicity: at the top concentration
# Source text: High Content Assay for Compounds that inhibit the Assembly of the Perinucleolar Compartment
# NIH Chemical Genomics Center [NCGC]
# NIH Molecular Libraries Probe Centers Network [MLPCN]
# Assay Submitter (PI): Sui Huang, Northwestern University, Feinberg School of Medicine, Cell and Molecular Biology, Chicago, Illinois.
# The perinucleolar compartment (PNC) is a non-membrane-bound nuclear subdomain that is associated with but structurally distinct from the nucleolus. The PNC is a heritable trait, in which the number of PNCs per cell in daughter cells often mimics that of their mother cells. The PNC is heterogeneous in shape, is stable through interphase, disassembles during mitosis, and reassembles in early G1. The PNC is concentrated with newly synthesized RNA polymerase III (pol III) RNAs (MRP RNA, RNAse P H1 RNA, hY RNAs[hY1, 2, 5], Alu RNA, and SRP [7SL] RNA) and RNA binding proteins (nucleolin, PTB, CUG-BP, KSRP, Raver1, Raver2, and Rod).
# Extensive in vitro studies have shown that the PNC is unique to tumor cells and preferentially forms in tumor cells derived from solid tissues. Examination of cancer cell lines from various origins and malignant capacities has shown that PNC prevalence correlates with the malignancy of tumors and has the potential to be developed as a pan-cancer prognostic marker.
# Although the PNC is associated with a DNA locus and a handful of components have been identified, much remains to be investigated regarding the structure and function of the PNC and its mechanistic link to cancer. We have previously shown that PNC prevalence reduction is a valid strategy to identify compounds that can be used to study the structure and function of the PNC. It is necessary, however, to create a screening platform that is able to test a large number of compounds in an automated fashion. Here we report the development and robustness of an automated whole-cell phenotypic image-based screening assay that is capable of identifying such compounds.
# We conducted a followup assay to measure the effect of the lead candidates on cell health by measuring ATP levels (ATPLite). The highly metastatic PC3M-GFP reporter cell line was used in this study.
# 1. Cells at a density of 75-90% confluency in T175 flasks were harvested using 7 ml TrypLE Express cell dissociation reagent. After dissociation (5 minutes room temperature incubation) 10 ml of complete media was added to the TrypLE/cell suspension. The liquid was transferred to a 50 ml Conical tube and cells were pelleted at 1000 RPM for 5 min. Supernatant was removed and cells were resuspended to a final density of 150-200 cells/ul in complete media.
# 2. Cells were plated in 5 ul volume (2000 cells/well) into 1536 well White solid bottom plates and allowed to recover and adhere at 37 C in a humidified 5% CO2 incubator for 4 hours.
# 3. After 4 hour incubation, compound libraries (23 nl of 12.5 uM in columns 5-48) were transferred to the plates in duplicate using a 1536 well pintool. Camptothecin positive control (59 uM final) was added to column 2 and 1:3 dilutions of camptothecin was added to column 3. DMSO negative controls were present in columns 1 and 4.
# 4. After a 24 hour incubation in the 37 C incubator, all wells were treated with 3 ul of ATPLite reagent using a multidrop combi dispenser (ThermoFisher). Bubbles that formed during dispensing were removed by spinning the plates for 1 minutre at 1500 RPM on a table top centrifuge.
# 5. Luminescencent signal was detected on a Viewlux CCD based imager (PerkinElmer) with a clear filter and a 30 second integration time.
# The PC3M cell line stably expressing the PTB-GFP was provided by Sui Huang of Northwestern University. The media and cell culture reagents were purchased from Invitrogen (Carlsbad, CA), ATPLite came from PerkinElmer.
SMILES,"activity change, negative = cytotoxicity [%]",Potency
O=C(COC(=O)Cc1ccsc1)NCC1CCCCC1,1.89,
COc1ccc(CN2CCC(C(=O)NCCc3ccc(OC)c(OC)c3)CC2)c(OC)c1,-5.79,
Nc1ccc2c(c1)C(=O)C(=O)c1ccccc1-2,,22.4 µM (active)
CCCSc1cc(N2CCN(C)CC2)nc(-c2ccc(OC)cc2)n1,-2.66,
COc1ccc(-c2csc(NC(=O)c3ccc(OCC(=O)N4CCOCC4)c(OC)c3)n2)cc1,-19.6,
COC(=O)C1=C(C)N(c2ccc(Br)cc2)C(=O)/C1=C\c1ccco1,-9.56,
COc1ccc(-c2cc(C#N)nc(N3CCN(C)CC3)n2)cc1,-4.37,
Cc1ccc(NC2=C/C(=N/S(=O)(=O)c3cccs3)c3ccccc3C2=O)cc1,,14.1 µM (active)
CCCNC1=C(N(C(C)=O)c2cccc(F)c2)C(=O)c2ccccc2C1=O,,11.2 µM (active)
CC(=O)c1ccc(-n2c(SCC(=O)c3c[nH]c4ccccc34)nc3ccccc3c2=O)cc1,-0.271,
CCN(CC)c1ccc(N=Cc2ccccc2[N+](=O)[O-])cc1,11.6,
O=C1C(Nc2ccccc2)=C/C(=N/S(=O)(=O)c2cccs2)c2ccccc21,,15.8 µM (active)
CCCCN(C(=O)Nc1ccc(Cl)cc1)C1CCN(C(C)=O)CC1,-17.1,
COc1ccc2nc3sc(C(=O)NCCCN4CCc5ccccc5C4)cc3cc2c1,,31.6 µM (active)
O=[N+]([O-])c1cc(/C=N/Nc2nc3ccccc3[nH]2)c(O)cc1O,,7.94 µM (active)
COc1cc(/C=N/NC(=O)c2ccc(CSc3nc4ccccc4[nH]3)cc2)cc(OC)c1OC,-25,
Cc1cc(SC(C)C(=O)Nc2ncc(Cl)cc2Cl)nc2ccccc12 (stereo not given),,11.2 µM (active)
Cc1cccc(C)c1Nc1c(-c2ccc(N3CCOCC3)cc2)nc2ncccn12,-2.92,
O=C(N/N=C/c1ccccc1O)c1cccc(C(F)(F)F)c1,,10 µM (active)
Cc1c(NC(=O)COC(=O)c2cc(-c3ccc(-c4ccccc4)cc3)nc3ccccc23)c(=O)n(-c2ccccc2)n1C,,5.01 µM (active)

SMILES,"activity change, negative = cytotoxicity [%]",Potency
O=C1C(=Cc2cccs2)C(=O)c2ccccc21,-11.4,
O=C(Nc1cccnc1)c1cccs1,13.2,
CSc1nc(-c2ccc(C)cc2)nc(C(Cl)Cl)n1,,31.6 µM (active)
Cc1cc(C)c(S(=O)(=O)/N=C2/C=C(Sc3ncn[nH]3)C(=O)c3ccccc32)cc1C,,14.1 µM (active)
CCOC(=O)NC1(Nc2ccc(C)cc2)Oc2ccccc2O1,-5.34,
Cc1cc(C(=O)Cn2nnc3ccccc3c2=O)c(C)n1-c1ccccc1F,,7.94 µM (active)
Cc1ccc(Cl)cc1N(CC(=O)N1CCCCCC1)S(C)(=O)=O,-19,
O=C(NCc1ccco1)C1CCN(Cc2ccc(F)cc2)CC1,-8.55,
CCOC(=O)CSc1nc2c(sc3ccc([N+](=O)[O-])cc32)c(=O)n1Cc1ccco1,8.39,
Cc1ccccc1C(=O)NNC(=S)Nc1cccc(C(F)(F)F)c1,-7.03,
O=C(N/N=C\c1ccc([N+](=O)[O-])s1)c1cncc(Br)c1,,25.1 µM (active)
CNC1=C(N(C(C)=O)c2ccc(Br)cc2)C(=O)c2ccccc2C1=O,,8.91 µM (active)
CCOC(=O)Cn1c(-c2nonc2NC(=O)c2ccccc2F)nc2ccccc21,,4.47 µM (active)
CN1c2ccccc2C(C)(C)C12CC(c1ccc(Cl)c(S(=O)(=O)N3CCCC3)c1)=NO2 (stereo not given),,3.98 µM (active)
CN(C)c1ccc(N=Nc2ccccc2C(=O)OCC(=O)NC2CCCC2)cc1,-11.2,
O=C(N/N=C/c1cc2c3c(c1O)CCCN3CCC2)c1ccccc1O,,3.16 µM (active)
O=C1C(=O)c2ccc(-c3ccccc3)cc2-c2ccccc21,,15.8 µM (active)
CC(=O)Nc1cccc(Oc2ncnc3scc(-c4ccc(C)cc4)c23)c1,-9.47,
COc1ccc(-c2nc(NC(=O)c3n[nH]c(=O)c4ccccc34)sc2C)cc1,,7.08 µM (active)
O=C(N/N=C/c1cc(Cl)ccc1O)C(=O)Nc1ccccc1OC(F)(F)C(F)F,,14.1 µM (active)

# Reference: PubChem BioAssay AID2733 (National Center for Advancing Translational Sciences (NCATS), 2010)
